The list is not random: actives were taken first. Their share in the collection is about 0.59%.
E coli RNAP = blocks E. coli RNA polymerase transcription. P0A8V2. fluorescence transcription assay. inhibition, %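 (tested at 10 µM)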. 0.2% of 62,000 active. AID 559; in the data active means inhibition above about 20%;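 further: 0% = enzyme without compound and 100% = no enzyme blank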
FXIa mix inh = inhibitors of human coagulation factor XIa, pooled mixtures | 0.19% of 62,000 active | purified FXIa, fluorogenic substrate | inhibition, % at 5 µM | AID 680;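 further: each value is inhibition by a whole ten-compound pool holding the compound; 0% = enzyme with no mixture and 100% = wells lacking enzyme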
FXIIa mix inh = blocks human factor XIIa in pooled compound mixtures. P00748. purified FXIIa, fluorogenic substrate. inhibition, % at 5 µM. 0.2% of 62,000 active. AID 684;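 further: 0% = enzyme without compound and 100% = no enzyme blank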
Smad3 FoxH1 inh = Smad3 (human) transcription factor binding inhibition; TR-FRET Smad3/Dy647-FoxH1 peptide binding, europium anti-His; inhibition, % at 25 µM; 0.29% of 88,000 active; AID 630;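 active means compounds that reduce the energy-transfer binding signal between the protein and its labelled peptide by more than half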;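 further: 0% = Smad3 plus labelled peptide maximal FRET and 100% = peptide-only background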
Target sequence (P84022 whole entry, looked up): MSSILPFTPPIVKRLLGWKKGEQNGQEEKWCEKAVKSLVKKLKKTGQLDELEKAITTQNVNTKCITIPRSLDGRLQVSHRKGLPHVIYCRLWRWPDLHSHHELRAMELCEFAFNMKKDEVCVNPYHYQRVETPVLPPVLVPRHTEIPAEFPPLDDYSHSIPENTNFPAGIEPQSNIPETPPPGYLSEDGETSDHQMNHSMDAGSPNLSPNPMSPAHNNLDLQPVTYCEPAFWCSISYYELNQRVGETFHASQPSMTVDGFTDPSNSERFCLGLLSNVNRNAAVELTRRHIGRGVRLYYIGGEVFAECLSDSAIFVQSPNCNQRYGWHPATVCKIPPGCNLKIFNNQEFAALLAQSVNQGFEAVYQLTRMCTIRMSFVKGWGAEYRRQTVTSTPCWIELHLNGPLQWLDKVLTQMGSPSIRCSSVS
* = called active by the depositor; . = no result shown; [ ] = remark or other dose. Unless noted, no stated cut-off is given here; in the data, active means inhibition above about 20% (passing the limit was not always enough); inactive means the rest.

SMILES	E coli RNAP	FXIa mix inh	FXIIa mix inh	Smad3 FoxH1 inh
COC(=O)CC[C@@H](C)[C@@H]1CC[C@@H]2[C@H]3CC[C@H]4C[C@@H](O)CC[C@]4(C)[C@@H]3CC[C@]21C	.	.	.	37.3
CC(=O)N(c1ccc(N(C(C)=O)S(=O)(=O)c2cccs2)cc1)S(=O)(=O)c1cccs1	23.7*	-1.3	3.0	9.8
O=P(O)(O)OP(=O)(O)O	.	.	.	-0.8
CCC(C)[C@@H](NC(=O)OC(C)(C)C)c1nnc(S(=O)(=O)Cc2cccc(C)c2)o1 (stereo not given in full)	7.0	20.8*	11.6	9.7
COc1cccc(C(=O)NC2CC3CCCC(C2)N3CC(=O)Nc2ccc(N(C)C)cc2)c1 (stereo not given)	4.2	0.6	-18.1	-7.3
CCN(CC)CC[n+]1ccc2c(C)c3[nH]c4ccc(O)cc4c3c(C)c2c1	.	.	.	67.6*
CCCn1c(NCc2ccc(C)o2)nc2ccccc21	0.4	25.7*	10.3	8.6
CCOC(=O)C1=C(C)N(C)C(C)=C(C(=O)OCC)C1c1ccccn1	6.7	-7.2	9.5	11.7
O=C(C1Cc2ccccc2CN1S(=O)(=O)c1ccc(F)cc1)N1CCOCC1 (stereo not given)	.	.	.	3.2
COc1ccc(CCn2c(SCC(=O)Nc3cc(C)on3)nc3ccsc3c2=O)cc1OC	-2.2	8.4	21.8*	-312.4
Cc1ccccc1NC(=O)C1CCCN(S(=O)(=O)c2cnc[nH]2)C1 (stereo not given)	1.8	3.7	-1.0	-13.0
CCOC(=O)c1c(C)oc2c1c(/C=N/c1ccccn1)c(O)c1ccccc12	7.9	9.2	69.1*	4.1
O=C(CCSCCc1ccccn1)Nc1ccc(Cl)cn1	.	.	.	53.7*[fluorescence artefact?]
COc1nc2c(s1)C(=O)NCCC2	1.3	7.0	20.5*	-0.4
N#C/C(=C(/O)C(=O)O)c1ccc(-c2cccc3ccccc23)cc1	.	.	.	2.5
C[C@@]12CCC(=O)C=C1CC[C@H]1[C@H]2[C@@H](O)C[C@]2(C)[C@@H]1CC[C@@]2(O)C(=O)COC(=O)C1CCCC1	.	.	.	28.2
Cc1c(NC(=O)C2CCCN(S(=O)(=O)c3cnc[nH]3)C2)c(=O)n(-c2ccccc2)n1C (stereo not given)	-0.5	24.3*	2.5	-3.2
CC(=O)OCC(=O)[C@@]12OC(C)(C)O[C@@H]1C[C@H]1[C@H]3CC=C4C[C@@H](O)CC[C@]4(C)[C@@H]3CC[C@@]12C	.	.	.	98.2*
N#Cc1cc2c(nc1SC1CCCCC1O)CCCC2 (stereo not given)	.	.	.	92.5*
O=C(c1ccc(-n2cnnn2)cc1)N1CCCCC1	.	.	.	-9.0
NC(=O)COc1ccc(C2c3c(oc4ccccc4c3=O)C(=O)N2CC2CCCO2)cc1 (stereo not given)	9.6	-1.3	-2.7	77.1*
COc1ccc(N(C(=O)c2ccco2)S(=O)(=O)c2cccs2)cc1	0.8	7.8	4.9	1.3
Cn1nc(CC(=O)Nc2ccc3c(c2)OCCO3)c2ccccc2c1=O	3.5	10.6	4.4	.
CCCCn1c(NC(=O)CC)c(C#N)c2nc3ccccc3nc21	-13.9	12.0	-18.2	16.3
CN1CCC[C@H]1c1cccnc1.O=C(O)c1ccccc1O.O=C([OH2+])c1ccccc1O.O=C([OH2+])c1ccccc1O.[Mn+2]	.	.	.	-10.0
SMILES	E coli RNAP	FXIa mix inh	FXIIa mix inh	Smad3 FoxH1 inh
CN(C)CCNC(=O)c1cc2ccccc2oc1=O	11.8	3.4	21.3*	8.4
S=C(S)NCCCn1ccnc1	.	.	.	11.4
c1ccc(-c2n[nH]c(-c3ccccn3)n2)nc1	22.2*	6.6	-2.3	-4.5
COc1cccc(C(=O)NC2CC3CCCC(C2)N3CC(=O)Nc2ccccc2)c1 (stereo not given)	.	.	.	81.1*
C[C@]12CCC(=O)C=C1CC[C@H]1[C@H]2C(=O)C[C@]2(C)C(CC(=O)O)=CC[C@@H]12	.	.	.	5.2
CCOC(=O)C1CCN(C(c2cccnc2)c2c(NC(=O)c3ccco3)sc(C)c2C)CC1 (stereo not given)	7.6	6.1	0.3	11.6
CC(=O)Nc1nc(CC(=O)c2ccccc2)cs1	2.6	35.9*	-13.1	0.8
COc1ccccc1NC(=O)c1cc(S(=O)(=O)N2CCOCC2)ccc1Cl	2.0	3.8	32.2*	3.5
C=CCSc1nc2c(N)ncnc2n1[C@H]1O[C@H](CO)[C@@H](O)[C@@H]1O	.	.	.	6.7
O=C(Nc1ccc(-n2cnnn2)cc1)C1CCC1	1.0	7.1	20.2*	3.3
CC(=O)Nc1sc2c(c1CN1CCN(c3ccccn3)CC1)CCCC2	6.4	-2.1	7.9	0.0
CC(=O)[C@@]1(N=Nc2ccc(S(N)(=O)=O)cc2)CCOC1=O	.	.	.	52.1*
NC(=O)C/C=C/CC(N)=O	.	.	.	1.8
C=CCn1c(SCC(=O)NCc2ccc3c(c2)OCO3)nnc1C1COc2ccccc2O1 (stereo not given)	2.7	33.4*	12.8	6.9
CCOc1ccc(-n2c3nc4ccccc4nc3c3c(=O)n(Cc4ccco4)cnc32)cc1	22.2*	9.1	0.6	34.2
CCOc1ccc2nc(NC(=O)CN3CCC(n4nnc5cc(F)ccc54)CC3)sc2c1	-7.1	3.9	31.5*	-16.0
CC(C)=C[C@H]1[C@H](C(=O)Oc2ccccc2C(C)C)C1(C)C	.	.	.	-18.7
O=c1cc(N2CCc3ccccc3C2)[nH]c(=O)n1C1CCCCC1	9.9	2.5	35.0*	13.8
CCOC(=O)c1cccc(NC(=O)c2cccs2)c1	10.2	1.6	8.1	9.7
C[C@H](NCCN(C)C)[C@@H]1CC[C@@H]2[C@H]3CCc4cc(O)ccc4[C@@H]3CC[C@]21C	.	.	.	-15.8
CN1CCC[C@H]1c1cccnc1.O=C(O)c1ccccc1O.O=C([OH2+])c1ccccc1O.O=C([OH2+])c1ccccc1O.O=C([OH2+])c1ccccc1O.[Cu]	.	.	.	96.8*
CC(=O)O[C@H]1CC[C@@]2(C)[C@@H](CC[C@H]3[C@H]2CC(=O)[C@]2(C)[C@@H]3C[C@H]3CC(C)=CC(=O)[C@@H]32)C1	.	.	.	15.1
Cc1cccc(-n2c(CNC(=O)c3ccc(S(=O)(=O)N4CCCC4)cc3)n[nH]c2=S)c1	3.3	1.0	16.0	-6.5
NCOC(=O)Cc1ccc(Br)cc1	.	.	.	73.4*
Cn1c(SCC(=O)NCc2ccc3c(c2)OCO3)nnc1C1COc2ccccc2O1 (stereo not given)	11.7	9.9	-19.1	1.9
O=c1[nH]ncc2c3ccccc3n(Cc3ccccc3)c12	-2.0	5.2	27.1	.
CC1(C)O[C@@H]2[C@@H](CO[C@H]2c2[nH]nc3c(=O)[nH]c(=O)[nH]c23)O1	.	.	.	-13.8
